Screening data deposited in PubChem by several laboratories.
RN4220 kill: kills Staphylococcus aureus RN4220. S. aureus RN4220 growth, OD600, 16 h. actives 0.33% (n = 330,000). inhibition, % (test concentration not listed). AID 1259311; in the data active = inhibition above about 85%;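 note: plate controls were untreated cells for no effect and reference antibiotic for full effect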
Mtb hypoxia rep: reduces hypoxia-regulated biosensor signal in M. tuberculosis | actives 0.1% (n = 300,000) | fluorescence inhibition, % (concentration not given with the values) | M. tuberculosis hypoxia-regulated fluorescent reporter, fluorescence; in the data active = fluorescence inhibition mostly above about 23%, no sharp cut-off; inactive = mostly below about 17%
Sa ugtP lethal: growth inhibition of S. aureus ugtP deletion strain; S. aureus RN4220 ugtP deletion, OD600 growth, 16 h; growth inhibition, % (test concentration not listed); actives 0.54% (n = 330,000); in the data active = growth inhibition above about 68%;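 note: plate controls were untreated wells for no effect and antibiotic for full effect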
PriA SSB inh: K. pneumoniae PriA-SSBct interaction inhibition; actives 0.6% (n = 430,000); inhibition, % at 33 µM; AlphaScreen SSBct-PriA binding, biotinylated peptide; AID 1272365; in the data active = inhibition mostly above about 37%, no sharp cut-off; inactive = mostly below about 20%;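 note: plate controls were negative control peptide for no effect and reference peptide for full effect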
An asterisk follows results filed as active; i = inactive; x = not tested or not shown; + = active, no number; ! = repeats disagree. Sampled rows, rich in hits. Any-hit rate of the full collection: about 1.1%.

SMILES | RN4220 kill | Mtb hypoxia rep | Sa ugtP lethal | PriA SSB inh
CCOC(=O)C1C2COc3ccccc3C2N2C(=O)N(c3ccc(C(F)(F)F)cc3)C(=O)[C@]12C (some centres not stated) | 101*! | -1 | 100*! | x
Cc1ccc(Nc2nc(-c3ccccn3)cs2)cc1 | x | x | x | 109*
Oc1cc(Nc2ccccc2)cc2cccnc12 | 16 | -2 | -6 | 65*
O=C(CSc1nc2c(-c3ccccc3)c[nH]c2c(=O)n1C1CC1)Nc1ccc2c(c1)OCCO2 | x | x | x | 1
CCOC(=O)c1nn(-c2ccc(C)cc2)c(=O)cc1OCc1c(F)cccc1Cl | x | x | x | -7
CCCCNC(=S)NCc1ccc2[nH]c(C)cc2c1 | 9 | -7 | 5 | 50*!
O=C(Nc1nnc(-c2ccccc2)o1)C1CC(=O)N(c2ccccc2)C1 (configuration not stated) | x | x | x | 44*!
Cc1ccnc2c1ccc1ccccc12 | 5 | -5 | 15 | -3
Cc1ccc(-c2cc(-c3ccc(C)cc3O)[nH]n2)cc1 | -11 | 9 | 55 | -35
NNC(=O)c1[nH]c2ccccc2c1-c1ccccc1 | x | x | x | 102*
Cc1nc(NN=Cc2ccccn2)sc1C | 9 | 11 | 4 | 11
O=C(COc1ccccc1)NC1C(=O)N2C(C(=O)O)=C(Cl)CSC12 (configuration not stated) | 101* | x | 101* | -8
COC(=O)c1ccc(S(=O)(=O)NCCn2nc(C(F)(F)F)cc2C2CC2)cc1 | x | x | x | -1
Cc1cccc(-c2nc(CSc3nc4c(c(=O)[nH]3)CCC4)c(C)o2)c1 | 6 | 2 | 2 | 96*
Cc1ccccc1OCC(=O)OCC(=O)c1ccc(OCc2ccccc2)cc1 | 3 | 13 | 6 | -58
O=C(CCS(=O)(=O)c1ccc(F)cc1)Nc1nc(-c2ccccn2)cs1 | -1 | -9 | -7 | 43*
O=S(=O)(NC[C@H]1CCCN1c1ccccc1)c1cccc2ccccc12 | x | x | x | 32*
Cc1ccc(CCC(=O)Nc2ccc(Cl)c([N+](=O)[O-])c2)o1 | x | x | x | 48*
COc1ccc(NC(=O)CC(NCc2ccccn2)C(=O)O)cc1 (configuration not stated) | 5 | 13 | 9 | -8
CCN(CC)CCOC(=O)c1ccc(NC(=O)CCCN2C(=O)/C(=C\c3cccs3)SC2=S)cc1 | -1 | 12 | -8 | 42*
O=C(Nc1ccc2c(c1)OCO2)N1CCC(N2CCCC2=O)CC1 | x | x | x | 4
CN(C)c1ccc(C(CNC(=O)c2ccccc2Br)N2CCc3ccccc3C2)cc1 (configuration not stated) | x | x | x | 55
CC(=O)Nc1ccc(S(=O)(=O)NCc2ccc3[nH]c(C)cc3c2)cc1 | -8 | 1 | -8 | 38
C/C(=C1/SC(N2CCCC2)=NC1=O)c1ccc(Br)cc1 | -5 | 76* | -13 | -2
COc1cc(/C=C2\SC(N)=NC2=O)ccc1OCC(=O)Nc1ccc(C)cc1 | 6 | 53* | -8 | x
SMILES | RN4220 kill | Mtb hypoxia rep | Sa ugtP lethal | PriA SSB inh
Cc1ccc(-n2c(C)cc(=O)cc2C)cc1 | x | x | x | -11
COc1ccc(SCC2CCN(C(=O)c3cccc4ccccc34)CC2)cc1 | x | x | x | 23
CCCCN1C(=O)CCc2cc(NC(=O)COc3ccccc3F)ccc21 | x | x | x | 6
c1cnc2c(SCc3ccc(-c4nnco4)cc3)cccc2c1 | 0 | x | -6 | 74*
COc1ccc(NC(=O)CN2CCN(c3nccn3-c3ccc(C)cc3)CC2)cc1OC | x | x | x | 37*
CCOc1ccc(-c2ccc(/C=C3/C(=N)N4C(C)=CSC4=NC3=O)o2)c([N+](=O)[O-])c1 | 11 | 5 | 100* | 31
O=S(=O)(C1CC1)N1CCC(c2nnc(-c3ccc(F)cc3)o2)CC1 | x | x | x | -20
CCc1ccc(NC(=O)CCNC(=O)N2C[C@H]3C[C@H](C2)c2cccc(=O)n2C3)cc1 | x | x | x | -7
CCCCCC[N+](C)(C)CC/C=C1/c2ccccc2Sc2ccc(Cl)cc21 | 100* | x | 99* | 11
N#CC(=NNc1ccc([N+](=O)[O-])cc1)C(=N)N1CCCCC1 | 4 | 42* | 1 | 7
CC(C)N(C(=O)Nc1ccc2nccnc2c1)C(C)C | -8 | x | -11 | 79*
Cc1nn(-c2ccccc2)c2c1C1(C(=O)N(C)c3ccccc31)C(C#N)=C(N)O2 (configuration not stated) | 12 | 12 | -5 | 2
Nc1[nH]n(-c2ccccc2)c(=O)c1N=Nc1cccc2ccccc12 | x | x | x | 21
O=C(CN1CC(=O)Oc2ccccc21)Nc1nc(-c2ccccn2)cs1 | x | x | x | 100*
O=C(CN1C(=O)NC2(CCCC2)C1=O)Nc1nc(-c2ccccn2)cs1 | x | x | x | 98*
COc1ccc(CC(=O)Nc2nc3ccccc3[nH]2)cc1 | -2 | 7 | 3 | -8
CC(C)CN1C(=O)SC(Nc2ccc(F)c(Cl)c2)C1=O (configuration not stated) | x | x | x | -2
CC(C)=CCc1c2c(c3occ(-c4ccc(O)cc4)c(=O)c3c1O)C=CC(C)(C)O2 | 99* | x | 100* | 11
O=C(CSc1ccc(-c2ccccn2)nn1)Nc1ccccc1C(F)(F)F | x | x | x | 69*
N#Cc1nc(-c2ccccc2Cl)oc1N1CCCCCC1 | x | x | x | 94*
Cc1cc(OCCn2cc(C(N)=NO)c3ccccc32)ccc1Cl | x | x | x | 21
COC(=O)CCSCC(=O)Nc1nccs1 | x | x | x | -22
c1ccc(N=Nc2ccc3cccccc2-3)cc1 | 15 | 4 | 95* | 51*
Cc1[nH]n2c(=O)cc(-c3ccc([N+](=O)[O-])cc3)nc2c1-c1ccccc1 | 86* | x | 75 | 30
CCCC(=O)Nc1cccc2c1CCCC2 | 3 | 6 | -6 | -4
SMILES | RN4220 kill | Mtb hypoxia rep | Sa ugtP lethal | PriA SSB inh
CC(=O)OCC1=C(C(=O)O)N2C(=O)[C@@H](NC(=O)Cc3cccs3)[C@H]2SC1 | 99* | x | 99* | 5
CON/C=C(\C=Nc1ccccc1)c1ncc(C(F)(F)F)cc1Cl | -1 | 4 | 96* | x
Nc1nc(-c2ccccn2)nc2ccc(Cl)cc12 | x | x | x | 116*
CCC1=NNc2cccc3c(OC)ccc1c23 | -5 | 60* | -3 | x
Cn1nc([N+](=O)[O-])c(C(C#N)c2nc3ccccc3n2C)c(Cl)c1=O (configuration not stated) | 12 | 11 | 11 | 25
COc1ccc(-c2nc(C#N)c(N3CCCN(C)CC3)o2)cc1 | x | x | x | 69*
O=C(c1csc(Nc2ccccc2)n1)N1CCN(Cc2ccc3c(c2)OCO3)CC1 | x | x | x | +
O=S(=O)(c1ccccc1)c1nnn2c1nc(N1CCN(C(c3ccccc3)c3ccccc3)CC1)c1cc(Cl)ccc12 | x | x | x | -10
CCOc1ccc(NC(=S)NN(C)C(=S)Nc2ccc(OCC)cc2)cc1 | 5 | 11 | 20 | 40*
CCN(CC)c1ccc(NC(=O)CCCn2nc(-c3cccs3)ccc2=O)c(C)c1 | x | x | x | 18
Nc1ccc(N=Nc2ccccc2)c2ccccc12 | 3 | 4 | 7 | 26
COc1cccc(C(CNC(=O)C(=O)Nc2cc(C)on2)N2CCOCC2)c1 (configuration not stated) | x | x | x | -11
